# Measured values: publication PMC4336329 (PLoS ONE, 2015)
# Hit rate of the full screen: of about 310,000 compounds, about 14,000 (4.5%) showed an effect of 50% or more. Effects have a minus sign here. The sample as a whole holds a higher share of strong results than the screen did.
# Target: human ether-à-go-go-related gene (hERG) potassium channel (human, UniProt Q12809)
# Experiment: primary screen, population patch clamp on CHO cells stably expressing hERG; higher = less effect of the substance
# 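Also: peak tail current of the secondary pulse compared with the same well before compound.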
# Sequence of human ether-à-go-go-related gene (hERG) potassium channel (Q12809 whole entry, looked up): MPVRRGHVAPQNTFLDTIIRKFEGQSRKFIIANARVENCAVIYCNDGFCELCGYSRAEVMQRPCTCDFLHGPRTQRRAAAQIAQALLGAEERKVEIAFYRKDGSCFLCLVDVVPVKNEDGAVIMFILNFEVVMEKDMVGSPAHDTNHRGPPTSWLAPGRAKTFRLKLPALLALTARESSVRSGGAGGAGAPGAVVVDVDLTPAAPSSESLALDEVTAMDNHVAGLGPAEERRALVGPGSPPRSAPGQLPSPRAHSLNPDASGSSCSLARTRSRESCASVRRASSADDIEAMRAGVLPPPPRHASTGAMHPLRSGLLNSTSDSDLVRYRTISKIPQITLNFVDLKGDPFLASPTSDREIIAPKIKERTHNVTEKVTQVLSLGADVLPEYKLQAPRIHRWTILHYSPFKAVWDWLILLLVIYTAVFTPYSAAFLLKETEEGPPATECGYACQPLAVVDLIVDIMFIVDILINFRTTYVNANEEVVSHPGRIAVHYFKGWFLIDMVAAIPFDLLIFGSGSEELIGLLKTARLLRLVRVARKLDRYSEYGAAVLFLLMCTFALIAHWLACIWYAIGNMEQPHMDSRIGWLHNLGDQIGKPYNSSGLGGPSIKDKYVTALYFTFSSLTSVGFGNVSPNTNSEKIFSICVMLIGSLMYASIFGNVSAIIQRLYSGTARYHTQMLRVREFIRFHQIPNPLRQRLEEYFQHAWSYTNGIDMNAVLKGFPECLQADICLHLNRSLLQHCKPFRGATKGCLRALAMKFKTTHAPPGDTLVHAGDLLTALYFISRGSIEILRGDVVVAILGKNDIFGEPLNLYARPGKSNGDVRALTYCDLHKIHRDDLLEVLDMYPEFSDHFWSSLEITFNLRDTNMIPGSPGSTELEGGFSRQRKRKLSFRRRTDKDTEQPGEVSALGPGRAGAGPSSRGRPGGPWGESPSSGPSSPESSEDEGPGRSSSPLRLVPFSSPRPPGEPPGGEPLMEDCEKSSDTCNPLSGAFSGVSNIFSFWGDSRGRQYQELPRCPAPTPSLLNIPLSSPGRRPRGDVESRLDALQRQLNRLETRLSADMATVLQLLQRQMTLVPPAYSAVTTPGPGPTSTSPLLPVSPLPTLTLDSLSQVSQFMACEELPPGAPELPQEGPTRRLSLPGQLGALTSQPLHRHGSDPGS
row,SMILES,"hERG current change (%, negative = inhibition) at 10uM"
1,CCCn1cc(CN2CCC(n3nccc3NC(=O)c3ccc4c(c3)OCO4)CC2)c(C)n1,-5.62%
2,CCn1c(CSCc2ccc(C)cc2)nnc1SCC(=O)N1CCN(c2ccccc2)CC1,-45.4%
3,COc1ccc2ccccc2c1CNCCN1CCOCC1.Cl,14.4%
4,O=C1N=C(N2CCCCC2)S/C1=C\c1ccc(Cl)cc1,9.15%
5,NC(=O)c1c(NC(=O)CSc2nc3c(c(C(F)(F)F)n2)CCc2ccccc2-3)sc2c1CCCC2,-1.81%
6,COc1ccc(-n2nnnc2SCC(=O)Nc2nc3c(s2)CCCC3)cc1,9.26%
7,CC(C)CCNC(=O)[C@H](CSCc1ccccc1)N1Cc2ccccc2C1=O,-61%
8,COCCn1c(=S)[nH]c2cc(C(=O)NCCc3ccccc3)ccc2c1=O,-2.2%
9,CCN(CC)CCCN(C(=O)c1ccccc1F)c1nc(-c2ccc(OC)cc2)cs1,-71.4%
10,Nc1c(C(=O)NC2CCCC2)c2nc3ccccc3nc2n1CC1CCCO1 (centres unmarked),-4.67%
11,CC(C)Cc1nnc(NC(=O)c2cc([N+](=O)[O-])ccc2N2CCOCC2)s1,-51.4%
12,COCCNC(=O)c1c(N)n(/N=C/c2ccc(F)cc2)c2nc3ccccc3nc12,-0.595%
13,CS(=O)(=O)c1ccc(C(=O)CN2C(=O)NC3(CCCc4ccccc43)C2=O)cc1 (centres unmarked),-51.5%
14,CCCCn1c(NS(=O)(=O)c2ccccc2)c(C(=O)OCC)c2nc3ccccc3nc21,-23.9%
15,CC1(C)C(=O)Nc2ccccc2N1C(=O)COC(=O)CSc1ccc(Cl)cc1,18.3%
16,COc1cccc(C(=O)Nc2cc(=O)n(C)c(=O)n2C)c1OC,13.1%
17,CC1(C)C(c2cccs2)=[N+]([O-])C2(CCCCC/C2=N\O)N1O (centres unmarked),18.5%
18,O=C(CSc1ncccn1)N/N=C/c1ccccc1[N+](=O)[O-],11.3%
19,CCn1cc(CN2CCc3c([nH]c4ccccc34)C2c2cccc(OC)c2)c(C)n1 (centres unmarked),-57.3%
20,CCn1cc(C(=O)N2CCN(c3cccc(Cl)c3)CC2)c2cc(OC)c(OC)cc2c1=O,-64.8%
21,CC(C)c1ccc(/C=N/NC(=O)C(=O)NCCCN2CCOCC2)cc1,-20.6%
22,CC(=O)c1ccc2noc(-c3cccc(F)c3)c2c1,2.79%
23,Cc1csc(SCC(=O)Nc2cc(S(=O)(=O)N3CCOCC3)ccc2N2CCOCC2)n1,-45.8%
24,CCOc1ccc(NC2=NCC(=O)N2Cc2cccs2)cc1.Cl,-1.9%

row,SMILES,"hERG current change (%, negative = inhibition) at 10uM"
1,CC(C)N(Cc1nc(-c2ccccc2)no1)C(=O)c1ccc(Br)o1,-18.8%
2,C=CCNC(=O)/C(=C\c1ccc2c(c1)OCO2)NC(=O)c1ccc(Br)cc1,-30%
3,CC1CC(C)(C)N2C(=O)C3(Nc4ccccc4S3)c3cccc1c32 (centres unmarked),22.1%
4,CCOc1ccc2[nH]c(=O)c(CN(Cc3ccccc3)C(=O)N3CCCC3)cc2c1,9.28%
5,Cc1ccccc1-c1cc(C(=O)NCC2CC2)nn1CC1CC(c2cccc([N+](=O)[O-])c2)=NO1 (centres unmarked),-26.6%
6,NC(N)=Nc1ccc2[nH]c3c(c2c1)C[C@@]1(O)[C@H]2Cc4ccc(O)c5c4[C@@]1(CCN2CC1CC1)[C@H]3O5.O=C(O)C(F)(F)F,6.85%
7,COc1cc(Cl)c(C)cc1NC(=O)CCCn1c(=O)oc2ccccc21,-58.7%
8,CCOC(=O)N1CCc2c(sc(NC(=O)Cc3ccccc3)c2C(=O)c2ccc(OC)cc2)C1,13.7%
9,COc1ccc(CNC(c2ccccc2)c2ccc(Cl)cc2)cc1 (centres unmarked),6.38%
10,OC(CN1CCN(c2cccc(Cl)c2)CC1)c1ccc(F)cc1 (centres unmarked),-47.2%
11,CCOC(=O)c1ccc(N=C(C)c2c(O)[nH]c(=O)[nH]c2=O)cc1,10.8%
12,COc1ccc2c(c1)nc(SCC(O)c1ccccc1)n2C (centres unmarked),-60.2%
13,C=CCn1c(SCC(=O)N(CC)C2CCS(=O)(=O)C2)nc2cc(C(=O)O)ccc2c1=O (centres unmarked),5.01%
14,COc1ccc(N(CC(=O)NCc2ccc3c(c2)OCO3)S(C)(=O)=O)cc1OC,1.12%
15,CN1CCN(Cc2nc3ccccc3c(=O)n2Cc2nc(-c3ccc4ccccc4c3)cs2)CC1,-6.55%
16,CCOc1ccc(NC(=O)CN2CCN(CC(=O)Nc3ccc(C(=O)OC)cc3)CC2)cc1,-66.2%
17,COc1ccc(CN(C)Cc2ccccc2)c(OC)c1OC,-16.9%
18,CCN1CCN(C(CNS(=O)(=O)c2ccc(Cl)cc2)c2cccnc2)CC1 (centres unmarked),-74.2%
19,CCOC(=O)C1CCN(Cc2cn[nH]c2-c2ccc(C)cc2)CC1,-51.8%
20,c1ccc(Cc2nn3c(-c4ccncc4)nnc3s2)cc1,-38.6%
21,Cc1ccc(-c2csc3nc4ccc(C(=O)NCCO)cc4c(=O)n23)cc1,12.1%
22,C#CCOCCOCCOCCNc1nc(N2CCN(C(=O)[C@H](Cc3ccc(O)cc3)n3cc([C@@H](N)C(C)CC)nn3)CC2)nc(N2CCN(C(=O)[C@H](CCCCN)n3cc([C@@H](N)CC(C)C)nn3)CC2)n1.Cl (some centres unmarked),6.05%
23,CCN1CCc2nc(N)oc2CC1.Cl,1.67%
24,CC1CC(C)CN(CCCSc2ccccc2)C1.O=C(O)C(=O)O (centres unmarked),-64.3%

row,SMILES,"hERG current change (%, negative = inhibition) at 10uM"
1,CCC(C)C(NC(=O)C1CCC(C)CC1)C(=O)Nc1ccc(OC)cc1OC (centres unmarked),-4.26%
2,CCCCn1c(CN(C)Cc2ccccc2)nc2c1c(=O)n(C)c(=O)n2C,-39.9%
3,CC1=C(C(=O)N2CCCCC2)C2(CCC(C)CC2)OC1=O (centres unmarked),-6.74%
4,CCOc1ccc(CSC2=NCCN2)cc1[N+](=O)[O-].Cl,-83.5%
5,CC1(C(=O)CSc2nc3ccccc3[nH]2)CCC(=O)O1 (centres unmarked),-70.8%
6,CCCCCOc1ccc(Br)cc1/C(C)=N/NC1=NCCN1,-70.1%
7,N#Cc1ccc(CN2CCN(C(=O)c3ccc(S(=O)(=O)N4CCCCCC4)cc3)CC2)cc1,-40.9%
8,Cc1ccc(CNC(=O)C2CCN(c3nn4c(=O)cc(C)nc4s3)CC2)cc1,-41.9%
9,Oc1ccc(-c2nnc(Nc3cccc(O)c3)c3ccccc23)cc1,-7.99%
10,CCSc1ccccc1C(=O)N1CCCC1,-5.81%
11,Cc1cc(C(=O)COc2ccccc2[N+](=O)[O-])c(C)n1-c1cccc(S(=O)(=O)N2CCOCC2)c1,-9.82%
12,CC(=O)c1ccc(N/N=C2/CCCNC2=O)cc1,11.3%
13,O=C(NCCN1CCCCC1)Nc1ccc(F)c(Cl)c1,-33.9%
14,CCc1ccc(Nc2n[n+](-c3ccccc3)c(-c3ccc(OC)c(Br)c3)s2)cc1.[Cl-],-44%
15,COc1ccc(C2C(C(=O)c3cccs3)=C(O)C(=O)N2c2nnc(C)s2)cc1OC (centres unmarked),1.32%
16,O=C1CC(N2CCC(c3nc4ccccc4o3)CC2)C(=O)N1Cc1cccs1 (centres unmarked),-30.9%
17,O=C(O)COc1ccc(Br)cc1/C=N\Nc1ccccn1,15.2%
18,O=C(N/N=C(\c1ccccc1)c1cccnc1)c1cc(O)ccc1O,16.4%
19,COc1ccc(OCc2cc(C(=O)NCC(C)Oc3cccnc3)no2)c(Cl)c1 (centres unmarked),-52.6%
20,C[C@@H](C(=O)NC1CCN(Cc2ccccc2)CC1)N1C(=O)N2CCc3c([nH]c4ccccc34)[C@@]2(C)C1=O,-77.8%
21,Cc1ccc(CSCc2nnc(SCC(=O)N3CCN(c4ccccc4)CC3)n2C)cc1,-54%
22,NC(=O)CSc1n[nH]c(-c2ccco2)n1,24%
23,CC(=O)Nc1ccc(NC(=O)/C=C/c2ccc3c(c2)OCO3)cc1,13%
24,Cc1ccc(S(=O)(=O)N2CCCC(C(=O)N3CCN(c4ccccc4)CC3)C2)cc1 (centres unmarked),-46.5%

row,SMILES,"hERG current change (%, negative = inhibition) at 10uM"
1,CN(C)CCn1cnc2c1c(=O)[nH]c(=O)n2Cc1ccccc1.Cl,27.6%
2,COc1cc(CNCCN2CCOCC2)ccc1OCc1ccc(Cl)cc1Cl.Cl,-69.7%
3,O=C(c1cccs1)N1CCN(c2ccc(F)cc2)CC1,-9.63%
4,Cc1nn2cnc3sc4c(c3c2nc1=O)CCCC4,-3.17%
5,CCCNC(=O)c1ccc2c(c1)S(=O)(=O)c1ccccc1C2=O,-10.9%
6,CC1(C)O[C@@H]2[C@H](O1)[C@@H](COS(=O)(=O)[O-])O[C@H]2n1cnc2c(N)ncnc21.[K+],15.7%
7,O=C(CSc1nnc(Cc2ccccc2)o1)N1CCOCC1,0.161%
8,CCOC(=O)N1CCN(c2nc(-c3ccco3)cc(C(F)(F)F)n2)CC1,-3.17%
9,CN(C)c1ccc(NC(=S)NC(=O)/C=C/c2ccc(Cl)cc2)cc1,2.39%
10,Cc1ccc(OCC(=O)N2CCN(Cc3cccnc3)CC2)cc1.O=C(O)C(=O)O,17.7%
11,COc1cc2[nH]c(C(=O)N3CCN(c4ccc(F)cc4)CC3)cc2c(OC)c1OC,17.9%
12,CC1CN(CCOCCSc2ccc(Cl)cc2)CC(C)O1.O=C(O)C(=O)O (centres unmarked),-23.3%
13,COc1cccc(CN2CC(C(=O)NCc3ccc(C)c(F)c3)CCC2=O)c1 (centres unmarked),-40.8%
14,NNc1n[nH]c(=S)n1N,15.2%
15,O=C(CCc1ccccc1)Nc1ccccc1,-2.56%
16,Cc1ccc(OCCCCn2c(CO)nc3ccccc32)cc1,-14.6%
17,CCN1CCN(c2cc3c(nn2)Oc2ccccc2N3C)CC1,-41.1%
18,O=C(NCC1(N2CCCCC2)CCCCC1)c1ccc(NS(=O)(=O)c2ccc(F)cc2)cc1,-42.9%
19,COc1ccc(CCN(C(=O)c2ccco2)C(C(=O)NC2CCCC2)c2ccncc2)cc1OC (centres unmarked),-55%
20,O=C(NCc1cccnc1)/C(=C/c1ccco1)NC(=O)c1ccccc1,-58.6%
21,Cc1c(C(=O)N2CCCCC2)c(S(=O)(=O)N2CCN(c3ccc(Cl)cc3)CC2)c(C)n1C,-55.7%
22,COc1ccc(C(=O)NCCCn2ccnc2)cc1[N+](=O)[O-],-8.22%
23,CCn1c(SCC(=O)N2CCCc3ccccc32)nc2ccccc2c1=O,-18.7%
